These results are taken from PubChem BioAssay (Tox21).

The target of test [1] is Thyrotropin-releasing hormone receptor (Homo sapiens) (UniProt P34981). Kind of test: qHTS assay to identify small molecule antagonists of the thyrotropin-releasing hormone receptor (TRHR) signaling pathway (AID 1346877; active = well fitted inhibition curve with a large enough effect in the repeat runs, not every such curve was filed as active; note: series mostly up to about 51 µM). In a few lines: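 Screening used HEK293 cells engineered with TRHR, with a brief 5 min room-temperature compound exposure preceding addition of TRH to 1 nM. The read-out was kinetic calcium-dye fluorescence, concentration-response from 15 doses in triplicate.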
Sequence of Thyrotropin-releasing hormone receptor (Homo sapiens) (P34981 whole entry, looked up): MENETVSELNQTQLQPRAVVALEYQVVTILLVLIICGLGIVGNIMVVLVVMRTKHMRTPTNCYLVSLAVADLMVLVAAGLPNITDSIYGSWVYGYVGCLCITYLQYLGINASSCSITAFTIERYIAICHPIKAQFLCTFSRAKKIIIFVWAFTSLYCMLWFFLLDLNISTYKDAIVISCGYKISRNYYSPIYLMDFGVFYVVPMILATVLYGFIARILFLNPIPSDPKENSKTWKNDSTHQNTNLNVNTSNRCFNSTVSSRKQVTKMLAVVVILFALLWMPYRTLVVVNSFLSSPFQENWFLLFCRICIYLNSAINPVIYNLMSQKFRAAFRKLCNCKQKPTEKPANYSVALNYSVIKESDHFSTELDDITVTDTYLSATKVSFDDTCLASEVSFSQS
(In general: qHTS replaces the single test concentration by a dilution series.)

Test [2] has the same target. Briefly: qHTS assay to identify small molecule agonists of the thyrotropin-releasing hormone receptor (TRHR) signaling pathway (AID 1346891; calls by dose curve;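 note: HEK293 cells expressing TRHR with calcium dye readout; series mostly up to about 58 µM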). A digest of the protocol: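 Overnight-plated (18 h, 37 °C, 5% CO2) TRHR-Hek293 cells; 2 h calcium dye at 37 °C; compound in DMSO; 3-min kinetic fluorescence read.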
The nature of test [3]: Human pregnane X receptor (PXR) small molecule agonists, qHTS cell viability counter screen (AID 1346977). Note: nearly all actives have a fitted effect of over 50% in size. In a few lines:
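After a 5hr pre-incubation, PXR-Luc HepG2 cells received compounds plus positive control in DMSO and were kept 24hr at 37C. Cell viability was quantified by fluorescence from CellTiter-Fluor added for the final hour.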

A short description of test [4]: Caspase-3/7 induction in HepG2 cells by small molecules, qHTS assay (AID 1346978). Note: nearly all actives have a fitted effect of over 15% in size. A digest of the protocol: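 Wild-type HepG2 cells (2,000/well) were settled 5 h at 37 C, 5% CO2, then exposed to compounds in DMSO for 17 h. Caspase-3/7 activity was read by luminescence 30 min after adding Caspase-Glo 3/7 reagent at room temperature.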
Test [5] is described as follows: Caspase-3/7 induction in CHO-K1 cells by small molecules, qHTS assay (AID 1346980). Note: nearly all actives have a fitted effect of over 15% in size. A digest of the protocol:
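Wild-type cells were seeded at 1,500 per well and settled 5 hr at 37 C, 5% CO2, then exposed to DMSO-dissolved compounds for 17 hr. Caspase-Glo 3/7 reagent was added, and luminescence was read after 30min at room temperature.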

The nature of test [6]: Caspase-3/7 induction in HepG2 cells by small molecules, qHTS cell viability counter screen (AID 1346981). Note: series mostly up to about 92 µM; nearly all actives have a fitted effect of over 30% in size. In a few lines:
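Multiplexed with the caspase-3/7 assay: HepG2 cells, 16 hr compound treatment, CellTiter-Fluor viability detection by fluorescence.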

Test [7] has as its target Nuclear receptor subfamily 1 group I member 2 (Homo sapiens) (UniProt O75469). Briefly: Human pregnane X receptor (PXR) small molecule agonists, qHTS assay (AID 1346982). Note: nearly all actives have a fitted effect of over 35% in size. Note: potency is the fitted concentration of half-maximal effect. In a few lines: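 We seeded PXR-Luc HepG2 cells in assay medium containing 5% charcoal-stripped FBS, added compounds 5 hr later, incubated 24 hr, and read luminescence with ONE-Glo reagent.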
Test [8] deals with Cytochrome P450 2D6 (Homo sapiens) (UniProt P10635). Briefly: Cytochrome P450 Family 2 Subfamily D Member 6 (CYP2D6) small molecule antagonists: luciferase reporter qHTS assay (AID 1671196). Note: nearly all actives have a fitted effect of over 50% in size. Note: potency is the fitted concentration of half-maximal effect. In a few lines:
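Luminescence (RLU), read 20 min after detection reagent, indicated CYP2D6 conversion of proluciferin to luciferin during a 1 h NADPH-dependent reaction at room temperature.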

In test [9] the target is Cytochrome P450 2C19 (Homo sapiens) (UniProt P33261). Briefly: Cytochrome P450 Family 2 Subfamily C Member 19 (CYP2C19) small molecule antagonists: luciferase reporter qHTS assay (AID 1671197). Note: nearly all actives have a fitted effect of over 65% in size. Note: potency is the fitted concentration of half-maximal effect. In a few lines:
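CYP2C19 P450-Glo, 1536-well qHTS. Cpd + enzyme/proluciferin substrate 10 min RT; + NADPH regen, 37C 1 h; stop with luciferin detection reagent, 20 min RT, luminescence (RLU). Pos ctrl ketoconazole.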
(In a reporter assay the amount or activity of a reporter protein is the signal.)

Test [10] deals with Cytochrome P450 1A2 (Homo sapiens) (UniProt P05177). Briefly: Cytochrome P450 Family 1 Subfamily A Member 2 (CYP1A2) small molecule antagonists: luciferase reporter qHTS assay (AID 1671199). Note: nearly all actives have a fitted effect of over 50% in size. Note: potency is the fitted concentration of half-maximal effect. In a few lines:
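CYP1A2 turnover of a luminogenic substrate was quantified after 1 h with NADPH regeneration at room temperature. Furafylline served as positive control.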

Test [11] addresses Voltage-gated inwardly rectifying potassium channel KCNH2 (Homo sapiens) (UniProt Q12809). Briefly: Human Ether-a-go-go-Related Gene (hERG) channel small molecule antagonists: fluorescence cell-based qHTS assay (AID 1671200). Note: nearly all actives have a fitted effect of over 50% in size. Note: potency is the fitted concentration of half-maximal effect. In a few lines: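 Cell line hERG-U2OS; dye FluxOR II, 1 h RT dark; Tl+ stimulus; ex 480/em 540 nm, read each second for 2 min.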
On the technique in general: Block of hERG is tested as a sign of cardiac risk.

Test [12] can be described thus: Caspase-3/7 induction in CHO-K1 cells by small molecules, qHTS cell viability counter screen (AID 1346979). Note: nearly all actives have a fitted effect of over 35% in size. A digest of the protocol: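 Multiplexed with Caspase-Glo 3/7 in CHO-K1 cells, this counter screen added CellTiter-Fluor after 16hr of compound exposure and recorded fluorescence 1hr later.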
Test [13] deals with Cytochrome P450 2C9 (Homo sapiens) (UniProt P11712). Kind of test: Cytochrome P450 Family 2 Subfamily C Member 9 (CYP2C9) small molecule antagonists: luciferase reporter qHTS assay (AID 1671198). Note: nearly all actives have a fitted effect of over 50% in size. Note: potency is the fitted concentration of half-maximal effect. A digest of the protocol: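 CYP2C9 activity was measured with a P450-Glo proluciferin substrate. Enzyme–substrate mix was held with compound for 10 min at room temperature, then NADPH regeneration solution was added for 1 h at 37C. Luciferin product was read as luminescence.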
Sequence of Cytochrome P450 2C9 (Homo sapiens) (P11712 whole entry, looked up): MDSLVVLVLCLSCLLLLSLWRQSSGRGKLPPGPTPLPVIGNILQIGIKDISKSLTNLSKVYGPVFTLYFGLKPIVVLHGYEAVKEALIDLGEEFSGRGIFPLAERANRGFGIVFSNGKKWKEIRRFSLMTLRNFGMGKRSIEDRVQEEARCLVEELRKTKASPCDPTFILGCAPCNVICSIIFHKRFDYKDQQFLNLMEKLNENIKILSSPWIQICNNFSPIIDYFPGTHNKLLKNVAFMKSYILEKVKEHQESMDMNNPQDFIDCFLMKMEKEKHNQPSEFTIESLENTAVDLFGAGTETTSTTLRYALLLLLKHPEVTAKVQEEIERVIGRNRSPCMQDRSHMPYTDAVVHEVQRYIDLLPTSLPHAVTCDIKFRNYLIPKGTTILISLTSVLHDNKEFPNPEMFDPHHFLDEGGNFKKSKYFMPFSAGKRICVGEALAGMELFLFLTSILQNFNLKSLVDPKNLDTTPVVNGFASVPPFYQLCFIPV

Test [14] has as its target Cytochrome P450 3A4 (Homo sapiens) (UniProt P08684). Kind of test: Cytochrome P450 Family 3 Subfamily A Member 4 (CYP3A4) small molecule antagonists: luciferase reporter qHTS assay (AID 1671201). Note: nearly all actives have a fitted effect of over 50% in size. Note: potency is the fitted concentration of half-maximal effect. In a few lines:
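Room-temperature assay throughout: 10 min compound–enzyme/substrate preincubation, 1 h reaction after NADPH regeneration solution, 20 min detection. Luciferin formed from proluciferin substrate is quantified by luminescence.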

Test [15] addresses Nuclear receptor subfamily 1 group I member 2 (Rattus norvegicus) (UniProt Q9R1A7). Kind of test: Rat pregnane X receptor (rPXR) activation by small molecules, qHTS assay (AID 1346983). Note: nearly all actives have a fitted effect of over 20% in size. Note: potency is the fitted concentration of half-maximal effect. The note with it: rPXR luciferase reporter cells, One-Glo luminescence, 24 h; max activation: hits give high values. In a few lines: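 Cell-based rPXR luciferase reporter assay, 2,000 cells per well, rested 5hr at 37 C before compound addition in DMSO, then 24 hr at 37 C. One-Glo reagent was added and luminescence read after 30 min at room temperature.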

The target of test [16] is Nuclear receptor subfamily 1 group I member 2 (Homo sapiens) (UniProt O75469). Kind of test: CYP3A4 induction through human pregnane X receptor (PXR) by small molecules, qHTS assay (AID 1346984). Note: nearly all actives have a fitted effect of over 40% in size. In a few lines: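 qHTS, concentration-response format: HepG2 DPX-2 line, PXR/CYP3A4-luc. Exposure 24 h, 37C. Substrate Luciferin-IPA 3uM final, 3 h. Detection One-Glo, 30 min RT.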
Sequence of Nuclear receptor subfamily 1 group I member 2 (Homo sapiens) (O75469 whole entry, looked up): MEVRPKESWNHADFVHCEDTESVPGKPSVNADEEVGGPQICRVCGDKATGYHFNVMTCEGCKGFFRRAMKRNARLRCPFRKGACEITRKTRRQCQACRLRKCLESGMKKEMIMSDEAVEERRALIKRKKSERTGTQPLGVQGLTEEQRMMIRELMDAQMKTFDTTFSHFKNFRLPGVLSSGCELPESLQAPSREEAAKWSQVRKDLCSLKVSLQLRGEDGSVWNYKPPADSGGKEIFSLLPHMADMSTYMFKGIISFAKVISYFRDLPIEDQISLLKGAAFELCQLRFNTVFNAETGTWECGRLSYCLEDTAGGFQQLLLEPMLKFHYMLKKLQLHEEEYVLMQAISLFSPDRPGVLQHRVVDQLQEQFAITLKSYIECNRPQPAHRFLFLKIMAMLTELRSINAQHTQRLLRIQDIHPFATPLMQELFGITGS

The target is the same in test [17]. Briefly: Human pregnane X receptor (PXR) activation by small molecules, qHTS assay (AID 1346985). Note: nearly all actives have a fitted effect of over 40% in size. In a few lines: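 DPX-2 cells (HepG2 co-transfected with a PXR response element and a CYP3A4-promoter luciferase construct) were seeded at 2,000 per well, rested 5 hr at 37C, then exposed to DMSO-dissolved compounds for 24 hr. Activation was read as luciferase luminescence.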

A number with no mark means an inactive call. Records with an inconclusive call do not appear. Activity calls are given as the source filed them. Unless noted, calls come from the whole dose curve; as a rule, active = well fitted curve in the direction sought with a large enough effect in the repeat runs; inconclusive = weak or mixed curves; inactive = no such curve, though single readings can be large; an effect the other way counts as inactive or inconclusive.
% is set by controls: 0 for no effect and ±100 for the full control effect.

Sequence of Voltage-gated inwardly rectifying potassium channel KCNH2 (Homo sapiens) (Q12809 whole entry, looked up): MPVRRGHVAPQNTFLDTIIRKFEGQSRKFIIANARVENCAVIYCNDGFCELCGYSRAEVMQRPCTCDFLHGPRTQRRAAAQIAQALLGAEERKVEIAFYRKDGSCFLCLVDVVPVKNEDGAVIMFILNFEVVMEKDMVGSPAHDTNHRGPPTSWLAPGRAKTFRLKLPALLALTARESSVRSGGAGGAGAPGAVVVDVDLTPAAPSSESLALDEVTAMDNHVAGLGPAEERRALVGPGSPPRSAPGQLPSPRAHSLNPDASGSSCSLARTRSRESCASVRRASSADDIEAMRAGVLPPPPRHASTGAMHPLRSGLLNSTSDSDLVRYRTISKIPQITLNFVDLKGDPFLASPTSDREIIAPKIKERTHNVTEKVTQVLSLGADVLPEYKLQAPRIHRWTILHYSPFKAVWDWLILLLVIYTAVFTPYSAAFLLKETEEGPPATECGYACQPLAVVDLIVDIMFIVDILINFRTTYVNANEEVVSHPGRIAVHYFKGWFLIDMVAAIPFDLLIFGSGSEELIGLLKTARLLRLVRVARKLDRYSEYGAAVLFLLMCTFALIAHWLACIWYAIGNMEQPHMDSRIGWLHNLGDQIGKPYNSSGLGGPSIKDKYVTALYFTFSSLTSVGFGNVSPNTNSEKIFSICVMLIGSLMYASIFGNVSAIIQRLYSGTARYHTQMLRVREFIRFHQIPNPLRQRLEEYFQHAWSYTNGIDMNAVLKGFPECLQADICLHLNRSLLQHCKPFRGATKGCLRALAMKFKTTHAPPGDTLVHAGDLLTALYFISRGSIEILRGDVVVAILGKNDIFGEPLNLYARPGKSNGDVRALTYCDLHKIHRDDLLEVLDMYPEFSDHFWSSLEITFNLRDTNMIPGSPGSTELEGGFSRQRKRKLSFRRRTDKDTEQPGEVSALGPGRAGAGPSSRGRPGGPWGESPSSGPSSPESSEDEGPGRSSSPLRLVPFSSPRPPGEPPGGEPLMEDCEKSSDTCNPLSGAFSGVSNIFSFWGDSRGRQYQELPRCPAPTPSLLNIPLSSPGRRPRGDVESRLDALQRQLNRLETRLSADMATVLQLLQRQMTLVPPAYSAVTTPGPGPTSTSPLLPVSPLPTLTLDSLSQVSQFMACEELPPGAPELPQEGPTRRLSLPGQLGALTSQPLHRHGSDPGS
Sequence of Cytochrome P450 2D6 (Homo sapiens) (P10635 whole entry, looked up): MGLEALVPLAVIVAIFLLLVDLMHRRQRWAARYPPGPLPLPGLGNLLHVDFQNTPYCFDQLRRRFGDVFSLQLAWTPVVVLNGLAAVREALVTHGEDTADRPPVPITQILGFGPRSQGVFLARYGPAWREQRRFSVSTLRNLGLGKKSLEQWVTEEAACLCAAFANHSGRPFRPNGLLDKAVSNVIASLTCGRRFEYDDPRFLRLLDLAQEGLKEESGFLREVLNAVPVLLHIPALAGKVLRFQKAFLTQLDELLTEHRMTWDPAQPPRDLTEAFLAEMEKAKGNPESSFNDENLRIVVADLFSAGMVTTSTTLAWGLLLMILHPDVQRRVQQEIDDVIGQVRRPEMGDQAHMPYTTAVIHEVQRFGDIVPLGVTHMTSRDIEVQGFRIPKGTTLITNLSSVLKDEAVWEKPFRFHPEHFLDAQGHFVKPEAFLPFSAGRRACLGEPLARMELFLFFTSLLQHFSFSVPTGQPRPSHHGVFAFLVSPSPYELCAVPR
Sequence of Cytochrome P450 1A2 (Homo sapiens) (P05177 whole entry, looked up): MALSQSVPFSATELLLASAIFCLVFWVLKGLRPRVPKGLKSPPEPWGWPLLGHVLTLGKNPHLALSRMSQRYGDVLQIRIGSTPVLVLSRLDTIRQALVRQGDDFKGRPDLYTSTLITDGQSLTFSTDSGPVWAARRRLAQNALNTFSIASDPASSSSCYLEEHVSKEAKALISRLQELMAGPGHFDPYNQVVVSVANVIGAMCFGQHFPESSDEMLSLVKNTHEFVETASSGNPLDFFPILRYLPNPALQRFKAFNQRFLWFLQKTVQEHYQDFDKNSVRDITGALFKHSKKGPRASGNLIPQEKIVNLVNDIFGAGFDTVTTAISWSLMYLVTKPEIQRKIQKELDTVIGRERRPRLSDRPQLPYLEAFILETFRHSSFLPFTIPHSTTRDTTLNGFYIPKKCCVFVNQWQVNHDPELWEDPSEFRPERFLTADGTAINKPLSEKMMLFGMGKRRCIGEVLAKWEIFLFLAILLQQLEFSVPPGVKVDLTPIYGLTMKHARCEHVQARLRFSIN
Sequence of Nuclear receptor subfamily 1 group I member 2 (Rattus norvegicus) (Q9R1A7 whole entry, looked up): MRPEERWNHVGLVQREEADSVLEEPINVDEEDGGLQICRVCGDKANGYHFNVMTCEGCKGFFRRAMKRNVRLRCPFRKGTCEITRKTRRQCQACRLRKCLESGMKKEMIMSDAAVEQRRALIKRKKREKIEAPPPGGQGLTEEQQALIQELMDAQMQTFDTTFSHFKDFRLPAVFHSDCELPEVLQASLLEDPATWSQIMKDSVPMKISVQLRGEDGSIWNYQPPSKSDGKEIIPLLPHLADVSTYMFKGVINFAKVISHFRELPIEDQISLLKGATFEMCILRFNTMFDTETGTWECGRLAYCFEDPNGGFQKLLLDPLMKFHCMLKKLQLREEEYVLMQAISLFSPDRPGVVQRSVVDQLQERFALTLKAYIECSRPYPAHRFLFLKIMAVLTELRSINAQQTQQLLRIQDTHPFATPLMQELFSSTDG
Sequence of Cytochrome P450 3A4 (Homo sapiens) (P08684 whole entry, looked up): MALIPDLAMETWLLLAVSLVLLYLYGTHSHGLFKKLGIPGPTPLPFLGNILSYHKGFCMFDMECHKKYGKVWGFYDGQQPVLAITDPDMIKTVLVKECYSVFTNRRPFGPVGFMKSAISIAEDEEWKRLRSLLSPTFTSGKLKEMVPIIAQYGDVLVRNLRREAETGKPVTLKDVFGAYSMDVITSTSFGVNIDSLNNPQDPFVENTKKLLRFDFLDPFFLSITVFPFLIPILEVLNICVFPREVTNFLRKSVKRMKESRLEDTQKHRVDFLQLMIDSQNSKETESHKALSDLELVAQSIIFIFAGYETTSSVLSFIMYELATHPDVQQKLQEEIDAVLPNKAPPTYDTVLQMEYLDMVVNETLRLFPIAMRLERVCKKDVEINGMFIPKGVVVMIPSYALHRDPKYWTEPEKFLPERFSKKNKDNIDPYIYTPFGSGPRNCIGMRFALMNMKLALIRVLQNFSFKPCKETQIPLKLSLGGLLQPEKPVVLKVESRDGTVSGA
Sequence of Cytochrome P450 2C19 (Homo sapiens) (P33261 whole entry, looked up): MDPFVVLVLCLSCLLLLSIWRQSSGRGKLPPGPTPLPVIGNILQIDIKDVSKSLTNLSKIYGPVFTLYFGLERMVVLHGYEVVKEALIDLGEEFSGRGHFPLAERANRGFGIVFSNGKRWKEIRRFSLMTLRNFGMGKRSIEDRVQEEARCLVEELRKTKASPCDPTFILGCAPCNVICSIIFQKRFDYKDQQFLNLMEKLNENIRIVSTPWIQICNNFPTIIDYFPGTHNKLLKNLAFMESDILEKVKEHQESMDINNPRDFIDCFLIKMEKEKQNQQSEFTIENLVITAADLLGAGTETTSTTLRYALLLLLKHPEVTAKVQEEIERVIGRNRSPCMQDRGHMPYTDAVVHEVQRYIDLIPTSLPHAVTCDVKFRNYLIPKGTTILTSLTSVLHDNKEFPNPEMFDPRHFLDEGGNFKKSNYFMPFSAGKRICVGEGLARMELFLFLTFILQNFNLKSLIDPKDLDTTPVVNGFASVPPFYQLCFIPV

With `O=C(O)COc1ccc2ccccc2c1`, the compound was classed as inactive in [1], in test [3], in [4], in test [5] and in test [6]. Further, the Potency entry in [2], in test [7], in test [8], in test [9], in [10] and in test [11] was “inactive” throughout.

In the case of `C=CC(C)(CCC=C(C)C)OC(=O)C(C)C` (stereo not given), the result in test [1], in test [3], in test [4] and in [5] was inactive. The Potency entry in test [2], in test [12], in test [8], in test [10] and in [11] was “inactive” in each case. Further, the Potency in [9] is 71 µM (active); in [13] it was 39.9 µM (active); in [14] it was 63.3 µM (active).

In the case of `CC(=O)OC/C=C(/C)CCC=C(C)C`, the compound was classed as inactive in test [3], in [4], in test [5] and in test [6]. Besides, the Potency result in test [12], in test [7], in test [9], in test [13], in test [10] and in [11] was “inactive” throughout. Moreover, the Potency result in test [14] is “inactive”.

Consider `Cc1cccc(N)n1`, for which the outcome in test [3], in test [4] and in test [5] was inactive. Further, in test [7], the Potency entry is “inactive”.

For `COc1cc(C(=O)NC2CCCNC2)cc(OC)c1OC` (stereo not given), the outcome in test [3], in test [4], in test [5] and in test [6] was inactive. Further, the Potency entry in test [9], in [11] and in test [14] was “inactive” in each case. Also, the Potency in test [10] was 15.5 µM (active).

As for `COc1cc(OC)cc(OC)c1`, the call in test [1], in [3], in test [4], in test [5], in test [6] and in test [16] was inactive. The compound was called inactive in test [17]. Besides, the Potency entry in test [2], in test [8], in test [9], in test [13], in test [11] and in [14] was “inactive” throughout. Moreover, the max activation in [15] is -1.98%. The Potency in test [10] is 17.4 µM (active).

On to `COC(=O)/C=C(\C)CCC=C(C)C`, for which the result in test [1], in test [3], in test [5] and in [6] was inactive. The Potency result in test [2], in [12], in test [8] and in [11] was “inactive” throughout. The Potency in test [7] was 61.1 µM (active); in [9], 25.2 µM (active); in [13], 39.9 µM (active); in test [14], 31.7 µM (active).

On to `CCOc1ccccc1OCCN[C@H](C)Cc1ccc(OC)c(S(N)(=O)=O)c1`, for which the result in test [1], in test [3], in test [4], in [5], in test [16] and in test [17] was inactive. The Potency entry in test [2], in test [9] and in test [10] was “inactive” throughout. Further, the Potency in test [7] is 26.6 µM (active); in test [8], 12.3 µM (active); in test [11] it was 21.3 µM (active). Moreover, the max activation in test [15] was -6.48%.

For the compound `CC[C@@]1(c2ccccc2)NC(=O)N(C)C1=O`, the result in test [1], in test [3], in [4], in test [16] and in test [17] was inactive. The Potency entry in test [2], in test [12], in test [7], in test [13], in [10] and in test [14] was “inactive” in each case. Moreover, the max activation in [15] is -0.191%.

Take `O=C(O)Cc1c(Cl)ccc(Cl)c1Cl`: the call in test [1], in [3], in [4], in [5] and in test [6] was inactive. Moreover, the Potency entry in [2], in test [7] and in test [11] was “inactive” throughout. Moreover, the Potency was 15.9 µM (active) in [9], 25.2 µM (active) in [10] and 12.6 µM (active) in [14].

As to `N=C(N)N`, the compound was called inactive in test [1], in test [3], in [4], in test [5] and in test [6]. Besides, the Potency result in test [2], in test [7], in test [8], in test [9], in test [10] and in test [11] was “inactive” in each case. In addition, the Potency entry in test [14] was “inactive”.

On to `COc1ccc2cc(CCC(C)=O)ccc2c1`, for which the outcome in test [3], in test [4], in [5], in test [6] and in test [16] was inactive. Further, the Potency result in test [12], in test [8], in [11] and in test [14] was “inactive” in each case. Moreover, the Potency was 10.6 µM (active) in test [7], 8.91 µM (active) in test [15] and 11 µM (active) in test [9].

`CCc1ccc(CC)cc1`: the compound was called inactive in test [1], in [3], in [4] and in test [6]. Also, the Potency result in test [2], in test [7], in test [8], in [9], in test [13] and in test [10] was “inactive” in each case. The Potency entry in [11] and in test [14] was “inactive” each time.

For `CNC(C)=O`, the compound was classed as inactive in [1], in [3], in test [5] and in test [6]. Moreover, the Potency result in test [2], in [7], in test [8], in test [9], in [13] and in test [14] was “inactive” in each case.
